This note sets out measurements from article PMC7862700, “An all-to-all approach to the identification of sequence-specific readers for epigenetic DNA modifications on cytosine”.

Assay in all cases: DAPPL (digital affinity profiling via proximity ligation, sequencing); 10 mM Tris-HCl pH 7.5, 50 mM NaCl, 1 mM DTT, 4% glycerol, room temperature, 30 min; GST-TFs on glutathione beads, 16-mer random dsDNA library, 0.1% formaldehyde crosslink after washing; high values mean tight binding
Holding throughout (conditions): protein: recombinant; tags: N-terminal GST; dsDNA, one strand shown

The target of one assay is T1, FLI1 (Homo sapiens, UniProt Q01543 1-452).
T1 sequence: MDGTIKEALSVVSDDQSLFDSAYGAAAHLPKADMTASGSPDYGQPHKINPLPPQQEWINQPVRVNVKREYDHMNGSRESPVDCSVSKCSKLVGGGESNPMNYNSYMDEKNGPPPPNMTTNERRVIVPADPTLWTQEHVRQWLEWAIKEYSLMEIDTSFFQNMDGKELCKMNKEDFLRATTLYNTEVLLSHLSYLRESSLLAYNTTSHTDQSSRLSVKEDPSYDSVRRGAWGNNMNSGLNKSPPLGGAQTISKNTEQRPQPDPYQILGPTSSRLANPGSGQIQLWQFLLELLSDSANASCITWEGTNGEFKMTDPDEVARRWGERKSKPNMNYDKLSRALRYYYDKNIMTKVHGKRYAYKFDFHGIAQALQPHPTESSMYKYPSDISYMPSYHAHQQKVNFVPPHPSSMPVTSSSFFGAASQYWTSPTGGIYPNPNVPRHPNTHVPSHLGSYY
The method in brief:
(§1)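 A tag-only sample was pooled with DNA-barcoded human transcription factors that had been expressed in yeast as GST fusions and captured on glutathione beads. The pools were incubated for 30 min at room temperature with 200 nmole of a random double-stranded 16-mer DNA library in Tris/NaCl/DTT/glycerol buffer, then washed, crosslinked with 0.1% formaldehyde, proximity-ligated (BsaI/T4 ligase, 1 h, 37 °C), PCR-amplified and sequenced on an Illumina NextSeq500. Binding signal is each hexamer's read frequency for a factor divided by its frequency for the tag-only sample.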

Another assay addresses T2, ELK1 (Homo sapiens, UniProt P19419 1-428).
T2 sequence: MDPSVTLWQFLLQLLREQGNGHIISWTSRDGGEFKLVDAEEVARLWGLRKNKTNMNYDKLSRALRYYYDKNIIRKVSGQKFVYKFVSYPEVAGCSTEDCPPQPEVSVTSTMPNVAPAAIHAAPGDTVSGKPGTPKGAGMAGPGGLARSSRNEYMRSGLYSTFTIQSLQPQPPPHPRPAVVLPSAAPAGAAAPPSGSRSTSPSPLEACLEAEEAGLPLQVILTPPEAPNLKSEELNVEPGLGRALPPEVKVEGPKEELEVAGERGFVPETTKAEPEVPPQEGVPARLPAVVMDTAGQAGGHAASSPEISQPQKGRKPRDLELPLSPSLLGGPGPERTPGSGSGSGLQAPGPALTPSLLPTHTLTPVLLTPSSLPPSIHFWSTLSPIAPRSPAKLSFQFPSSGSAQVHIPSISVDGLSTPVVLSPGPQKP
The method in brief: as §1

A further assay concerns the target T3, GABPA (Homo sapiens, UniProt Q06546 1-454).
T3 sequence: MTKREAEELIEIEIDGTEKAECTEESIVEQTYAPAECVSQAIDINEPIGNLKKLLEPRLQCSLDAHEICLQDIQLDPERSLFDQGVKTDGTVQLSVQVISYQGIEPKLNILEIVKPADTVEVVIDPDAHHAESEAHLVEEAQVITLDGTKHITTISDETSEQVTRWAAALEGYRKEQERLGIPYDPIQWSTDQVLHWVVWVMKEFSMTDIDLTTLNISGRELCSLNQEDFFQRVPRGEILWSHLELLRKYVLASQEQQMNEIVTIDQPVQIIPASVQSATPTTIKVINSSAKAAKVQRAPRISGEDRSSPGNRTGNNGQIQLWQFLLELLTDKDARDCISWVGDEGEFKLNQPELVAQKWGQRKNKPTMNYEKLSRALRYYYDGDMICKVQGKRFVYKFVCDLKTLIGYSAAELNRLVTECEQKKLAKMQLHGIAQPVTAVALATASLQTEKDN
The method in brief: as §1

In the next assay the target is T4, ERG (Homo sapiens, UniProt P11308 1-479).
T4 sequence: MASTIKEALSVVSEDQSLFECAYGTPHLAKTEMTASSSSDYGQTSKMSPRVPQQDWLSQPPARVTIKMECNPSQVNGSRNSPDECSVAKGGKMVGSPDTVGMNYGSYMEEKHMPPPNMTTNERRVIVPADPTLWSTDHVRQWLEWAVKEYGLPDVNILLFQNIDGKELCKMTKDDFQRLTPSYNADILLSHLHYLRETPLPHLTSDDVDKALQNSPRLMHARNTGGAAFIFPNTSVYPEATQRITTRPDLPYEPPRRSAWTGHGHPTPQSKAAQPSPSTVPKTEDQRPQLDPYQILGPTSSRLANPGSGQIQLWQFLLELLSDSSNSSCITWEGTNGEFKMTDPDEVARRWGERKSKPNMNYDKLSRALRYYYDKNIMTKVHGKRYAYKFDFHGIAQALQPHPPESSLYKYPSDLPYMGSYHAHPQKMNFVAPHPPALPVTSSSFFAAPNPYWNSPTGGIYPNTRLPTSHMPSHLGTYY
The method in brief:
as §1

A further assay deals with ELF1 (Homo sapiens, UniProt P32519 1-619). The method in brief:
as §1

Another assay deals with T5, EHF (Homo sapiens, UniProt Q9NZC4 1-300).
T5 sequence: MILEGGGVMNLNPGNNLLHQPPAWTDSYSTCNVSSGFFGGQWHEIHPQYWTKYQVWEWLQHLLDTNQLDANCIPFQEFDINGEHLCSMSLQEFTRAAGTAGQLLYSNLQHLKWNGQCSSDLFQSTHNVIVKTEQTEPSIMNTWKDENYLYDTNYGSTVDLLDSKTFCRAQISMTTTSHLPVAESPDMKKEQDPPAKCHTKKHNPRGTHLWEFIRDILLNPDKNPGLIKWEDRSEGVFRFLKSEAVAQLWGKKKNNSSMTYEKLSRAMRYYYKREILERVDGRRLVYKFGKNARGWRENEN
The method in brief: as §1

The target of another assay is SPI1 (Homo sapiens, UniProt P17947 1-270). The method in brief:
as §1

The target in a further assay is SPIB (Homo sapiens, UniProt Q01892 1-262). The method in brief: as §1
The target in the next assay is T6, ELK3 (Homo sapiens, UniProt P41970 1-407).
T6 sequence: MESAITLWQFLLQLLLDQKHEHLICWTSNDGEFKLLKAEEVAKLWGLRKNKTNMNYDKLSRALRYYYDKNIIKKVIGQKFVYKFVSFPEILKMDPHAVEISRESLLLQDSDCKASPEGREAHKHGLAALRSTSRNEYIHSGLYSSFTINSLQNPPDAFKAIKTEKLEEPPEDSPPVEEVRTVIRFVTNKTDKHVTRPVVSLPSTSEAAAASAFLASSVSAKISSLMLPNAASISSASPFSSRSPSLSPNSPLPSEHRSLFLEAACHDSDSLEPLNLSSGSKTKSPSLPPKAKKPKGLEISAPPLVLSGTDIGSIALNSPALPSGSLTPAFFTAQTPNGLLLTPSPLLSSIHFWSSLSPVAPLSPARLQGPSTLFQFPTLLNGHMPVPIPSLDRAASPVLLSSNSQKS
The method in brief: as §1

Chain of ELF1 (P32519 whole entry): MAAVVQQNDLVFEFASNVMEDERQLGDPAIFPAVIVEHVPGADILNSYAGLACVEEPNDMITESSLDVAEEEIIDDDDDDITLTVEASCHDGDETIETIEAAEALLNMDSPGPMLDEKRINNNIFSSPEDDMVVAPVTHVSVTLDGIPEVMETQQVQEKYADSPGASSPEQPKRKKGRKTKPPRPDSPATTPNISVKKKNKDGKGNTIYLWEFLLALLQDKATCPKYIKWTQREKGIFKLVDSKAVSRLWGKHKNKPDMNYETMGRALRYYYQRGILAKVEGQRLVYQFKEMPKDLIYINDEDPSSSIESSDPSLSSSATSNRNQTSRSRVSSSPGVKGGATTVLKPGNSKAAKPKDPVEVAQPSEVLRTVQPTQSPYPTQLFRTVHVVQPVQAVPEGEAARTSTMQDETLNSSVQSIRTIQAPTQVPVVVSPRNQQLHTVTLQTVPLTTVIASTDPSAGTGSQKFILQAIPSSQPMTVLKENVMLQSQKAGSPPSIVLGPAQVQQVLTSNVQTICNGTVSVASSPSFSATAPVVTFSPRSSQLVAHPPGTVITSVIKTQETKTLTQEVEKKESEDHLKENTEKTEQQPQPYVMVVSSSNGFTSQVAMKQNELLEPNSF
Chain of SPIB (Q01892 whole entry): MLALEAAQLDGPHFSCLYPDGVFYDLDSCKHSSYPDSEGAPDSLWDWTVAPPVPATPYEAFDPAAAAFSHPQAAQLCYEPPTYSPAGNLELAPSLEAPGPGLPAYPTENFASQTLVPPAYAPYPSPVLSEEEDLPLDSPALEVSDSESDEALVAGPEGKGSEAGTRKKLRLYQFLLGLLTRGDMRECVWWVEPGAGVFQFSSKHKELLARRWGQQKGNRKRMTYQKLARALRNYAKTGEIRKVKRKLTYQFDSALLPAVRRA

Regarding TCTTCA, the binding signal is 1.43 fold enrichment (6-mer frequency, TF over GST control) in the assay with FLI1; 1.19 fold enrichment (6-mer frequency, TF over GST control) with ELK1; 1.16 fold enrichment (6-mer frequency, TF over GST control) in the assay with GABPA; 1.16 fold enrichment (6-mer frequency, TF over GST control) with ERG; 1.33 fold enrichment (6-mer frequency, TF over GST control) with ELF1; 1.14 fold enrichment (6-mer frequency, TF over GST control) in the assay with EHF. For the same sequence, the binding signal was 1.21 fold enrichment (6-mer frequency, TF over GST control) with SPI1; 1.27 fold enrichment (6-mer frequency, TF over GST control) with SPIB; 1.27 fold enrichment (6-mer frequency, TF over GST control) with ELK3.
